PubChem BioAssay (NCATS)
Results filed as inconclusive are left out. Active and inactive are the calls of the source. Calls come from the whole dose curve; as a rule, active = well fitted curve in the direction sought with a large enough effect; inconclusive = small, poorly fitted or top-dose-only effect, or another doubt; inactive = no such curve, though single readings can be large; an effect the other way counts as inactive or inconclusive. Numbered stars: 1 amine (or outer) side, 2 acyl side, 3 side chain; on linkers, the order of the positions; unused ones are H or OH. Bridge positions count the residues as written; N and C are the ends. Square brackets hold non-standard residues; d marks the D form. Peptide text beside a SMILES is read from it. * marks the point of attachment. ξ: configuration not given here. ΔAla(Z-3-ureido) = NC(=O)N/C=C(\N)C(=O)O; X2 = NC1=NC(O)CC(C(N[*:1])C(=O)[*:2])N1; ξβ3hOrn = NCCCC(N)CC(=O)*; Dap = NC[CH](N)C(=O)O

Experiments:
[1] = S16 Schwann cell PMP22 intronic element firefly luciferase assay (AID 624032); note: nearly all actives have a fitted effect of over 30% in size; note: potency is the fitted concentration of half-maximal effect
How it was run: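 Rat S16 Schwann cells stably carrying firefly luciferase driven by a PMP22 intronic element, in 10% FBS, treated 24 h at 37 C. ONE-Glo luminescence normalized to PTC124 control and DMSO (0%); curves classed by r2, magnitude and activity.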

[2] = system: AS120; assay: qHTS profiling for inhibitors of Plasmodium falciparum proliferation (AID 504749); note: nearly all actives have a fitted effect of over 60% in size; settings: P. falciparum in erythrocytes, SYBR Green DNA, 72 h; series mostly up to 28.7 µM
How it was run: (§1)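 P. falciparum-infected erythrocytes (0.3% parasitemia, 2.5% hematocrit) incubated with compound 72 h at 37 C, 5% CO2. Parasite DNA detected by SYBR Green after lysis, overnight at room temperature; normalised to 0.29 uM artemisinin and DMSO.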

[3] = system: ATS95; assay: as above; settings: P. falciparum in erythrocytes, SYBR Green DNA, 72 h; series mostly up to 28.7 µM
How it was run: as §1

[4] = system: C2A; assay: as above; settings: P. falciparum in erythrocytes, SYBR Green DNA, 72 h; series mostly up to 28.7 µM
How it was run: as §1

[5] = system: CP191; assay: as above; settings: P. falciparum in erythrocytes, SYBR Green DNA, 72 h; series mostly up to 28.7 µM
How it was run: as §1

[6] = system: CP211; assay: as above; settings: P. falciparum in erythrocytes, SYBR Green DNA, 72 h; series mostly up to 28.7 µM
How it was run: as §1

[7] = system: CP215; assay: as above; settings: P. falciparum in erythrocytes, SYBR Green DNA, 72 h; series mostly up to 28.7 µM
How it was run: as §1

[8] = system: CP247; assay: as above; settings: P. falciparum in erythrocytes, SYBR Green DNA, 72 h; series mostly up to 28.7 µM
How it was run: as §1

[9] = system: CP256; assay: as above; settings: P. falciparum in erythrocytes, SYBR Green DNA, 72 h; series mostly up to 28.7 µM
How it was run: as §1

[10] = system: CP262; assay: as above; settings: P. falciparum in erythrocytes, SYBR Green DNA, 72 h; series mostly up to 28.7 µM
How it was run: as §1

[11] = system: CP297; assay: as above; settings: P. falciparum in erythrocytes, SYBR Green DNA, 72 h; series mostly up to 28.7 µM
How it was run: as §1

[12] = system: CP335; assay: as above; settings: P. falciparum in erythrocytes, SYBR Green DNA, 72 h; series mostly up to 28.7 µM
How it was run: as §1

[13] = system: Dd2; assay: as above; settings: P. falciparum in erythrocytes, SYBR Green DNA, 72 h; series mostly up to 28.7 µM
How it was run: as §1

[14] = system: ECU; assay: as above; settings: P. falciparum in erythrocytes, SYBR Green DNA, 72 h; series mostly up to 28.7 µM
How it was run: as §1

[15] = system: N140; assay: as above; settings: P. falciparum in erythrocytes, SYBR Green DNA, 72 h; series mostly up to 28.7 µM
How it was run: as §1

[16] = system: P93_24; assay: as above; settings: P. falciparum in erythrocytes, SYBR Green DNA, 72 h; series mostly up to 28.7 µM
How it was run: as §1

[17] = system: PAD; assay: as above; settings: P. falciparum in erythrocytes, SYBR Green DNA, 72 h; series mostly up to 28.7 µM
How it was run: as §1

[18] = system: SC27B; assay: as above; settings: P. falciparum in erythrocytes, SYBR Green DNA, 72 h; series mostly up to 28.7 µM
How it was run: as §1

[19] = system: TAB113; assay: as above; settings: P. falciparum in erythrocytes, SYBR Green DNA, 72 h; series mostly up to 28.7 µM
How it was run: as §1

[20] = system: TAB165; assay: as above; settings: P. falciparum in erythrocytes, SYBR Green DNA, 72 h; series mostly up to 28.7 µM
How it was run: as §1

Measured: Potency

CC(N)C(=O)NCC(=O)NC1CSSCC(C(=O)O)NC(=O)C(CO)NC(=O)C(C(C)O)NC(=O)C(Cc2ccccc2)NC(=O)C(C(C)O)NC(=O)C(CCCCN)NC(=O)C(Cc2c[nH]c3ccccc23)NC(=O)C(Cc2ccccc2)NC(=O)C(Cc2ccccc2)NC(=O)C(CC(N)=O)NC(=O)C(CCCCN)NC1=O (configuration not stated)
inactive: [1] | [2] | [3] | [4] | [5] | [6] | [7] | [8] | [9] | [10] | [11] | [12] | [13] | [14] | [15] | [16] | [17] | [18] | [19] | [20]

CNCC(=O)NC(CCCN=C(N)N)C(=O)NC(C(=O)NC(Cc1ccc(O)cc1)C(=O)NC(C(=O)NC(Cc1cnc[nH]1)C(=O)N1CCCC1C(=O)NC(C)C(=O)O)C(C)C)C(C)C (configuration not stated)
inactive: [1] | [2] | [3] | [4] | [5] | [6] | [7] | [8] | [9] | [10] | [11] | [12] | [13] | [14] | [15] | [16] | [17] | [18] | [19] | [20]

CCOC(=O)C(CS)NCCN[C@@H](CS)C(=O)OCC (some centres not stated)
inactive: [2] | [3] | [4] | [5] | [6] | [7] | [8] | [9] | [10] | [11] | [12] | [13] | [14] | [15] | [16] | [17] | [18] | [19] | [20]
active: [1] 10.2 µM

CC(=O)OCC(=O)[C@@]1(O)CCC2C3CCC4=CC(=O)CC[C@]4(C)C3=CC[C@@]21C (some centres not stated)
inactive: [1] | [2] | [3] | [4] | [5] | [6] | [7] | [8] | [9] | [10] | [11] | [12] | [13] | [14] | [15] | [16] | [17] | [18] | [19] | [20]

CC(=O)OCC1=C(C(=O)O)N2C(=O)C(NC(=O)Cc3ccccc3)C2SC1 (configuration not stated)
inactive: [1] | [2] | [3] | [4] | [5] | [6] | [7] | [8] | [9] | [10] | [11] | [12] | [13] | [14] | [15] | [16] | [17] | [18] | [19] | [20]

CC(C)CC(NC(=O)C(COC(C)(C)C)NC(=O)C(Cc1ccc(O)cc1)NC(=O)C(CO)NC(=O)C(Cc1c[nH]c2ccccc12)NC(=O)C(Cc1cnc[nH]1)NC(=O)C1CCC(=O)N1)C(=O)NC(CCCN=C(N)N)C(=O)N1CCCC1C(=O)NNC(N)=O (configuration not stated)
inactive: [1] | [2] | [3] | [4] | [5] | [6] | [7] | [8] | [9] | [10] | [11] | [12] | [13] | [14] | [15] | [16] | [17] | [18] | [20]

NCCCC(N)CC(=O)NC1CNC(=O)C(C2CC(O)N=C(N)N2)NC(=O)/C(=C/NC(N)=O)NC(=O)C(CO)NC(=O)C(CO)NC1=O (stereo not drawn) (ξβ3hOrn-[Dap]SS[ΔAla(Z-3-ureido)][X2]; lactam 1-C; configuration not given here)
inactive: [1] | [2] | [4] | [5] | [6] | [8] | [9] | [10] | [11] | [12] | [13] | [14] | [15] | [16] | [17] | [18] | [19] | [20]

O=C1/C(=C\c2cccs2)CCC/C1=C/c1cccs1
inactive: [1] | [2] | [3] | [4] | [6] | [7] | [8] | [9] | [10] | [11] | [13] | [14] | [15] | [16] | [17] | [18] | [19] | [20]

CCC(C)C1NC(=O)C(Cc2ccc(O)cc2)NC(=O)C(N)CSSCC(C(=O)N2CCCC2C(=O)NC(CC(C)C)C(=O)NCC(N)=O)NC(=O)C(CC(N)=O)NC(=O)C(CCC(N)=O)NC1=O (configuration not stated)
inactive: [1] | [2] | [3] | [4] | [5] | [6] | [7] | [9] | [10] | [11] | [12] | [13] | [14] | [15] | [16] | [17] | [18] | [19] | [20]

CCC1NC(=O)C(NC(=O)c2ncccc2O)C(C)OC(=O)C(c2ccccc2)NC(=O)C2CC(=O)CCN2C(=O)C(Cc2ccccc2)N(C)C(=O)C2CCCN2C1=O (configuration not stated)
inactive: [1] | [3] | [4] | [5] | [6] | [7] | [8] | [9] | [10] | [11] | [12] | [18] | [19]

CC(C)C[C@H](NC(=O)[C@@H](Cc1c[nH]c2ccccc12)NC(=O)[C@@H](Cc1ccc(O)cc1)NC(=O)[C@@H](CO)NC(=O)[C@@H](Cc1c[nH]c2ccccc12)NC(=O)C(Cc1cnc[nH]1)NC(=O)C1CCC(=O)N1)C(=O)N[C@@H](CCCN=C(N)N)C(=O)N1CCC[C@@H]1C(=O)NCC(N)=O (some centres not stated)
inactive: [1] | [2] | [3] | [4] | [5] | [6] | [7] | [8] | [9] | [10] | [11] | [12] | [13] | [14] | [15] | [16] | [17] | [18] | [19] | [20]
